Out of some 5,500 compounds screened, about 2,000 (36%) were called active. Another 18% or so got no clear call; they are omitted. Cut-off read from the data, not from the text of the source: active = normalized growth mostly below about 0.91 (no sharp cut-off); inconclusive = no clear call, values can overlap the other calls; inactive = mostly above about 0.92. The list shows a part of the results.
Experiment: chemical genetic growth profiling, strain panel (AID 1159580);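 note: tested at 20 µM; growth read once vehicle control cultures reached saturation at 30 °C; 1 = growth at the plate median or of vehicle wells; lower values mean less growth of the strain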
Details: growth OD

Measured: normalized growth

NS(=O)(=O)c1cc2c(cc1Cl)NC(C(Cl)Cl)NS2(=O)=O (stereo not drawn)
inactive: S. cerevisiae deletion strains, locus YKL009W, strain mrt4, hits give low values 1.02 | S. cerevisiae deletion strains, locus YKL068W, hits give low values 1 | S. cerevisiae deletion strains, locus YKL085W, strain MDH1 (second series), hits give low values 1.01 | S. cerevisiae deletion strains, locus YKL085W, strain MDH1, hits give low values 1.01 | S. cerevisiae deletion strains, locus YKL160W, strain elf1, hits give low values 1 | S. cerevisiae deletion strains, locus YKL190W, strain CNB1, hits give low values 1.02 | S. cerevisiae deletion strains, locus YKR001C, strain vps1, hits give low values 1.03 | S. cerevisiae deletion strains, locus YKR026C, strain gcn3, hits give low values 0.99 | S. cerevisiae deletion strains, locus YKR091W, strain srl3, hits give low values 0.97 | S. cerevisiae deletion strains, locus YLL001W, strain dnm1, hits give low values 1.01 | S. cerevisiae deletion strains, locus YLL026W, hits give low values 0.991 | S. cerevisiae deletion strains, locus YLL041C, strain sdh2, hits give low values 0.988 | S. cerevisiae deletion strains, locus YLR027C, strain aat2, hits give low values 0.985 | S. cerevisiae deletion strains, locus YLR039C, strain RIC1, hits give low values 1.06 | S. cerevisiae deletion strains, locus YLR058C, strain SHM2, hits give low values 1.02 | S. cerevisiae deletion strains, locus YLR102C, strain apc9, hits give low values 1.01 | S. cerevisiae deletion strains, locus YLR113W, strain HOG1, hits give low values 0.996 | S. cerevisiae deletion strains, locus YLR221C, strain rsa3, hits give low values 0.949 | S. cerevisiae deletion strains, locus YLR258W, strain gsy2, hits give low values 0.977 | S. cerevisiae deletion strains, locus YLR262C, strain YPT6 (second series), hits give low values 0.999 | S. cerevisiae deletion strains, locus YLR262C, strain YPT6, hits give low values 1.05 | S. cerevisiae deletion strains, locus YLR268W, strain sec22, hits give low values 1.04 | S. cerevisiae deletion strains, locus YLR320W, strain mms22, hits give low values 0.972 | S. cerevisiae deletion strains, locus YLR330W, strain CHS5, hits give low values 1 | S. cerevisiae deletion strains, locus YLR342W, strain FKS1 (second series), hits give low values 1.02 | S. cerevisiae deletion strains, locus YLR342W, strain FKS1, hits give low values 0.993 | S. cerevisiae deletion strains, locus YLR357W, strain rsc2, hits give low values 0.956 | S. cerevisiae deletion strains, locus YLR370C, strain arc18, hits give low values 0.985 | S. cerevisiae deletion strains, locus YLR371W, strain rom2, hits give low values 1.02 | S. cerevisiae deletion strains, locus YLR384C, strain iki3, hits give low values 0.973 | S. cerevisiae deletion strains, locus YLR418C, strain cdc73, hits give low values 1.05 | S. cerevisiae deletion strains, locus YML016C, strain PPZ1, hits give low values 1 | S. cerevisiae deletion strains, locus YML032C, strain rad52, hits give low values 1.02 | S. cerevisiae deletion strains, locus YML120C, strain ndi1, hits give low values 0.986 | S. cerevisiae deletion strains, locus YML124C, strain tub3, hits give low values 1.02 | S. cerevisiae deletion strains, locus YMR058W, strain fet3, hits give low values 0.982 | S. cerevisiae deletion strains, locus YMR078C, strain ctf18, hits give low values 1.02 | S. cerevisiae deletion strains, locus YMR125W, strain sto1, hits give low values 0.966 | S. cerevisiae deletion strains, locus YMR129W, hits give low values 0.97 | S. cerevisiae deletion strains, locus YMR205C, strain PFK2, hits give low values 0.994 | S. cerevisiae deletion strains, locus YMR223W, strain ubp8, hits give low values 1.01 | S. cerevisiae deletion strains, locus YMR231W, strain pep5, hits give low values 0.971 | S. cerevisiae deletion strains, locus YMR263W, strain SAP30, hits give low values 1.01 | S. cerevisiae deletion strains, locus YMR307W, strain GAS1, hits give low values 1 | S. cerevisiae deletion strains, locus YNL067W, strain RPL9B, hits give low values 1.01 | S. cerevisiae deletion strains, locus YNL071W, strain lat1, hits give low values 0.981 | S. cerevisiae deletion strains, locus YNL183C, strain NPR1, hits give low values 0.943 | S. cerevisiae deletion strains, locus YNL209W, strain ssb2, hits give low values 0.997 | S. cerevisiae deletion strains, locus YNL233W, strain BNI4, hits give low values 1.01 | S. cerevisiae deletion strains, locus YNL248C, strain rpa49, hits give low values 0.935 | S. cerevisiae deletion strains, locus YNL250W, strain rad50, hits give low values 1.02 | S. cerevisiae deletion strains, locus YNL271C, strain bni1, hits give low values 1.01 | S. cerevisiae deletion strains, locus YNL298W, strain CLA4, hits give low values 1.01 | S. cerevisiae deletion strains, locus YNL307C, strain MCK1, hits give low values 1.03 | S. cerevisiae deletion strains, locus YNL322C, strain KRE1 (second series), hits give low values 0.968 | S. cerevisiae deletion strains, locus YNR049C, strain mso1, hits give low values 0.971 | S. cerevisiae deletion strains, locus YNR052C, strain pop2, hits give low values 1.01 | S. cerevisiae deletion strains, locus YOL006C, strain TOP1, hits give low values 1.02 | S. cerevisiae deletion strains, locus YOL012C, strain htz1 0.822 | S. cerevisiae deletion strains, locus YOL147C, strain pex11, hits give low values 1.01 | S. cerevisiae deletion strains, locus YOR001W, strain rrp6, hits give low values 0.978 | S. cerevisiae deletion strains, locus YOR061W, strain CKA2, hits give low values 1 | S. cerevisiae deletion strains, locus YOR069W, strain VPS5, hits give low values 1.01 | S. cerevisiae deletion strains, locus YOR070C, strain gyp1, hits give low values 0.983 | S. cerevisiae deletion strains, locus YOR080W, strain dia2, hits give low values 0.984 | S. cerevisiae deletion strains, locus YOR083W, strain WHI5, hits give low values 0.982 | S. cerevisiae deletion strains, locus YOR106W, strain vam3, hits give low values 1.01 | S. cerevisiae deletion strains, locus YOR136W, strain idh2, hits give low values 1.01 | S. cerevisiae deletion strains, locus YOR144C, strain elg1, hits give low values 1 | S. cerevisiae deletion strains, locus YOR184W, strain ser1, hits give low values 1.02 | S. cerevisiae deletion strains, locus YOR231W, strain MKK1, hits give low values 0.98 | S. cerevisiae deletion strains, locus YOR265W, strain rbl2, hits give low values 0.981 | S. cerevisiae deletion strains, locus YOR270C, strain vph1, hits give low values 0.967 | S. cerevisiae deletion strains, locus YOR290C, strain snf2, hits give low values 0.945 | S. cerevisiae deletion strains, locus YOR316C, strain cot1, hits give low values 1.01 | S. cerevisiae deletion strains, locus YPL051W, strain arl3, hits give low values 0.991 | S. cerevisiae deletion strains, locus YPL055C, strain LGE1, hits give low values 1.02 | S. cerevisiae deletion strains, locus YPL078C, strain atp4, hits give low values 1 | S. cerevisiae deletion strains, locus YPL106C, strain sse1, hits give low values 0.96 | S. cerevisiae deletion strains, locus YPL240C, strain hsp82, hits give low values 0.983 | S. cerevisiae deletion strains, locus YPL241C, strain CIN2, hits give low values 1.01 | S. cerevisiae deletion strains, locus YPL256C, strain CLN2, hits give low values 0.969 | S. cerevisiae deletion strains, locus YPR119W, strain clb2, hits give low values 1 | S. cerevisiae deletion strains, locus YPR141C, strain kar3, hits give low values 1.02 | S. cerevisiae deletion strains, locus YPR163C, strain tif3, hits give low values 1.02 | S. cerevisiae deletion strains, locus YPR167C, strain met16, hits give low values 1.01 | S. cerevisiae deletion strains, strain wtn01, hits give low values 1.03 | S. cerevisiae strains, strain wild type, hits give low values 1

From PubChem BioAssay AID1159580 (chemical genetic matrix, 2015)
